# Results filed as inconclusive are left out. Unmarked numbers belong to inactive results. Active and inactive are the calls of the source. The call rests on the fitted dose curve; in most records, active means well fitted curve in the direction sought with a large enough effect; inconclusive means small, poorly fitted or top-dose-only effect, or effect the other way, or another doubt; inactive means no such curve, though single readings can be large or run the other way.
# Target: Epidermal growth factor receptor (Homo sapiens) (UniProt P00533)
# Test: Assay for Inhibitors of the ERK Signaling Pathway using a Homogeneous Screening Assay: EGFR T790M Kinase Inhibition
# Conditions: EGFR T790M kinase biochemical inhibition assay; series mostly up to 21.9 µM; activity change, negative = inhibition: at the top concentration
# Text: qHTS Assay for Inhibitors of the ERK Signaling Pathway using a Homogeneous Screening Assay
# NIH Chemical Genomics Center [NCGC]
# NIH Molecular Libraries Screening Centers Network [MLSCN]
# Assay Submitter (PI): Dr. Wei Zheng, NCGC/NIH
# The Ras/extracellular-signal-regulated kinase (ERK) mitogen activated protein (MAP) kinase signaling pathway (ERK1/2 cascade) plays is a key role in transmitting signals from the cell surface to the nucleus (Nishida and Gotoh 1993; Chang and Karin, 2001). The cascade is initiated by the small G-protein Ras, which recruits Raf […], where activation occurs. Alternatively, this pathway can be activated by elevating intracellular cAMP.
# Activation of the ERK pathway is essential in increased cell division and cell survival. Sustained and constitutive activation of the ERK pathway, however, has been linked to uncontrolled cell proliferation, increased cell survival, and tumor progression. Thus, the ERK has been as an attractive target for cancer chemotherapy in the past few years (Sebolt-Leopold and Herrera, 2004). Given its physiological and pathological importance, assessment of ERK phosphorylation has been broadly performed in both basic research and drug discovery. Most assays for the measurement of ERK phosphorylation use the antibody-based detection methods, such as western blot and ELISA. These assays require multiple reagent additions with cell wash steps and are not suitable for high-throughput screening.
# The current cell-based ERK phosphorylation assay was performed using AlphaScreen platform. AlphaScreen is a two bead-based proximity-dependent chemical energy transfer luminescent assay platform. The assay reagents (ERK SureFire(TM) kit) were supplied from TGR BioSciences (Australia). In the presence of specific antibodies, phosphorylated ERK will bring "donor" and "acceptor" beads to a proximity range (<200 nm), and subsequently lead a chemical luminescent reaction upon exciting donor beads with 680 nm laser. To validate pathway hits from the cell-based assay, enzyme assays consisting of EGFR tyrosine kinase, Raf and MEK were used as a means of deciphering the enzymes of target for the prioritized group of compounds derived from the HEK-293 cell based assay. The compounds were tested against significant members of the ERK signaling pathway EGFR and EGFR mutants (EGFR L858R, EGFR T790M, and EGFR L858R T790M). In order to establish the specificity of the prioritized compounds for EGFR and EGFR mutants, the compounds were also assayed against other important ERK signaling pathway enzymes, c-RAF and MEK-1.
# NCGC Assay Protocol Summary:
# The HTRF kinase assay (components supplied as kit by Cisbio) was chosen for the EGFR and EGFR mutant enzyme assays that applied the time resolved fluorescence resonance energy transfer (TR-FRET) principle. A peptide substrate is labeled with a biotin that can bind to XL665 labeled streptavidin and the anti-phosphoresidue antibody is labeled with Eu+. Upon phosphorylation of the substrate, the antibody binds to phosphorylated substrate that enables TR-FRET detection in homogenous assay format.
# An HTRF Kinease TK assay kit (Cisbio, Bedford, MA) was used to develop the EGFR and EGFR mutant assays (Harbert et al., 2008. Harbert C, Marshall J, Soh S, Steger K. Development of a HTRF Kinase Assay for Determination of Syk Activity. Current Chemical Genomics. 1: 20-26. 2008). EGFR and EGFR mutants were obtained from Invitrogen. The assay buffer was composed of 50 mM HEPES (pH 7.0), 5 mM MgCl2, 5mM DTT, 0.1 % NaN3, 0.1 % BSA and 0.1 mM orthovanadate.
# The HTRF assays were preformed according to the HTRF Kinease TK kit. Optimization for each enzyme was preformed in 384 well format (data not included). All reagents were dispensed into 1536 well plates.
# (1) Enzyme, […] EGFR at 3 nM final
# (2) Compound, 22 nl, Library Compounds in 0.128 to 10 mM titration series or control
# (3) Reagent, 1.5 ul 10 uM ATP and 0.25 uM substrate final
# (4) Incubation for 30 min, Ambient conditions
# […]
# Sequence of Epidermal growth factor receptor (Homo sapiens) (P00533 whole entry T790M, looked up): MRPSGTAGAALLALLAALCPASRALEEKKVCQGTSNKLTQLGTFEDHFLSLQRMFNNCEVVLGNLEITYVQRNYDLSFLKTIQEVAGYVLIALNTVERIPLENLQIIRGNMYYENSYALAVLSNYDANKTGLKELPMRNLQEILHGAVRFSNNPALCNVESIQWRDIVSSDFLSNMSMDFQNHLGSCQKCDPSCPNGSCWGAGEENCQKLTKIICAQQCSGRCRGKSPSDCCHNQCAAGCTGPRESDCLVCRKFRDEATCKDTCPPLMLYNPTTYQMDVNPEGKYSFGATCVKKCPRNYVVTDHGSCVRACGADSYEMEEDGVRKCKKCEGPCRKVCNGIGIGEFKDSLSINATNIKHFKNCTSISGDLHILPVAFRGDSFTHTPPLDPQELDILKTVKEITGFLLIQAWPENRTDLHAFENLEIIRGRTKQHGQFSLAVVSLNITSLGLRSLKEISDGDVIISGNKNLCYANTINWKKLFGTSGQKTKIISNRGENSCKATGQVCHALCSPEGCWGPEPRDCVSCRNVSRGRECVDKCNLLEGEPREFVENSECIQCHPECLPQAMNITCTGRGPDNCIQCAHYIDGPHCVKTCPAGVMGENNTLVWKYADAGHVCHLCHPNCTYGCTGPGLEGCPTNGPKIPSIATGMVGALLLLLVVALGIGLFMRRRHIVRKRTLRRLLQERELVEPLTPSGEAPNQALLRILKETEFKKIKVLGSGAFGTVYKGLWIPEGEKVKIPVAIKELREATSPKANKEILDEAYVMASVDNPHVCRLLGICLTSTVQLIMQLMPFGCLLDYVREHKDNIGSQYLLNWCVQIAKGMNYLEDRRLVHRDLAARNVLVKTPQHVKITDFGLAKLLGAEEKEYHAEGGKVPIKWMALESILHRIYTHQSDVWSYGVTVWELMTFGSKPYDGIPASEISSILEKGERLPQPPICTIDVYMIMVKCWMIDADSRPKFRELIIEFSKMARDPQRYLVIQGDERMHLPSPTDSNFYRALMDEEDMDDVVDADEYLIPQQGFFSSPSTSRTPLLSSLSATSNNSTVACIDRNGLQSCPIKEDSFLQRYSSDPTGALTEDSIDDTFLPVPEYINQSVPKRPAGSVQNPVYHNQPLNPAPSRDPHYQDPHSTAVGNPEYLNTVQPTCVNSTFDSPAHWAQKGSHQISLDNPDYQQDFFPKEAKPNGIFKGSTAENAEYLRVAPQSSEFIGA
SMILES,"activity change, negative = inhibition [%]",Potency
COc1ccc(C(=O)c2ccc(Cl)c([N+](=O)[O-])c2)cc1,-4.67,
CCN(CC)CCC(=O)Nc1cccc2c1C(=O)c1ccccc1C2=O,-1.03,
CCn1c(=O)c2[nH]c(-c3ccccc3)nc2n(CC)c1=O,-2.65,
Fc1ccc(Nc2ncnc3sc4c(c23)CCC4)cc1F,-2.3,
Cn1c(=O)[nH]c2nnc(-c3ccc(Cl)c(Cl)c3)nc2c1=O,2.61,
Cc1ccc2nc(=O)c(NNc3ccccc3)cnc2c1,,355 nM (active)
Cc1nc2ccccc2nc(=O)c1NNc1ccccc1,,316 nM (active)
N#C/C(=C(/N)Sc1ccc(N)cc1)c1ccccc1C(F)(F)F,,inactive
CS(=O)(=O)CCNCc1nc(-c2ccc3ncnc(Nc4ccc(OCc5cccc(F)c5)c(Cl)c4)c3c2)cs1,-6.15,
O=C(Nc1nc(-c2ccccc2)cs1)c1ccc(N2CCOCC2)c([N+](=O)[O-])c1,-3.77,
Cn1nc(-c2ccc(Cl)cc2)nc2c(=O)n(C)c(=O)nc1-2,4.21,
Cc1ccc(NNc2c(C)nc3ccccc3nc2=O)cc1,-13.2,
